Screening data (PubChem)
dFosB activator: mouse delta FosB homodimer activation; P13346; activation, % at 25 µM; 340,000 tested, 0.99% active; purified delta FosB, TAMRA-CDK5 oligo fluorescence polarization; percent of positive-control signal above neutral wells;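 active means mean activation above about 17%, with every replicate also reaching it, limit read from the data, passing the limit was not always enough; inconclusive means only one of the two conditions met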
DENV2 CPE rescue: DENV2-induced cell death inhibition. DENV2-infected cells, cytopathic effect rescue, plate reader. CPE inhibition, % at 9.99 µM. 350,000 tested, 1.7% active; in the data active means CPE inhibition above about 20%, passing the limit was not always enough; inconclusive means no clear call, values can overlap the other calls; tested in BHK-21 cells;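 further: 0% = median of neutral control wells and 100% = median of positive control wells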
RAD54 inh: RAD54 (human) branch migration inhibition. Q92698. RAD54 Holliday junction branch migration, FAM/BHQ fluorescence. inhibition, % at 10.4 µM. 360,000 tested, 0.14% active. AID 602329;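 active means mean normalized replicate activity at least 40 and at least half of replicates scoring 40 or more; inconclusive means only one of the two criteria met; inactive means mean below 40 and under half of replicates reaching 40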;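 further: 0% = median of neutral control wells and 100% = median of positive control wells; inhibitors cause a drop in the FAM fluorescence signal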
MLL AF4-AF9 inh: MLL-AF4/AF9 protein interaction inhibition; AID 651704; 350,000 tested, 0.47% active; inhibition, % at 10 µM; AlphaScreen, biotin-AF4 peptide binding to FLAG-AF9; P42568;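 active means every replicate reaching a set inhibition limit, whatever the replicate mean, cut at about 25% in these data; inconclusive means mean inhibition reaches that limit but some replicates miss it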;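 further: 0% = plate neutral control median and 100% = total signal loss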
INS-1E GSIS act: primary screen for activators of insulin secretion dependent on glucose, INS-1E cells, GLuc reporter luminescence; INS-1E GLuc reporter insulin secretion, 2-3 h; activation, % at 16.6 µM; 370,000 tested, 0.61% active; AID 743287;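 active means lowest replicate activation of at least 40%, so every replicate reaches that level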;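 further: 0% = median of neutral control wells and 100% = median of IBMX positive control wells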
RAD52 inh: inhibitors of human RAD52 DNA annealing; P43351; recombinant RAD52 DNA annealing, FRET fluorescence; inhibition, % at 18.7 µM; 360,000 tested, 0.46% active;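 active means every replicate showing at least 50% inhibition; inconclusive means mean inhibition at least 50% but not in every replicate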
Target sequence (P43351 whole entry, looked up): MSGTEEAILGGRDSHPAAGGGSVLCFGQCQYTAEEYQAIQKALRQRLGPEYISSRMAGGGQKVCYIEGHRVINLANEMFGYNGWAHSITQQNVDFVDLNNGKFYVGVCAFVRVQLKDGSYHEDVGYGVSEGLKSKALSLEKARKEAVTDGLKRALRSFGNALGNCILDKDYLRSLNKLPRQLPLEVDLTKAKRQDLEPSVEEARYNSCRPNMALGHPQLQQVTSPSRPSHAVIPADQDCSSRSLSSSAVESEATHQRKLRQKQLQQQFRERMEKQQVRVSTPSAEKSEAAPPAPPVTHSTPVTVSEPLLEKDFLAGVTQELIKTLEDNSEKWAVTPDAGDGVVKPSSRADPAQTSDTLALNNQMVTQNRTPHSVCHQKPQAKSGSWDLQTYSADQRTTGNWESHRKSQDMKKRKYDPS
The depositor's hits bear a star; ? = inconclusive; / = no result given; ! = not confirmed by another sample. The list is not random: actives were taken first. Their share in the collection is about 3.1%.

SMILES | dFosB activator | DENV2 CPE rescue | RAD54 inh | MLL AF4-AF9 inh | INS-1E GSIS act | RAD52 inh
OCC[C@H]1C[C@@H](O)[C@H](O)[C@@]2(Cc3ccccc3CCO2)O1 | 4.9 | 22.9* | -4.9 | -18.6 | 3.2 | -8.8
CO[C@@H]1CN(C)C(=O)c2cc(NC(C)=O)ccc2OC[C@@H](C)N(Cc2nccs2)C[C@@H]1C | / | 6.3 | -3.4 | -9.1 | -3.8 | 20.0
CC(=O)N(C)C[C@@H]1Oc2cc(C#CC(C)(C)O)ccc2S(=O)(=O)N([C@H](C)CO)C[C@H]1C | / | 8.0 | 1.1 | -1.9 | 20.1 | -7.5
COc1ccccc1C#Cc1cnc2c(c1)C(=O)N([C@H](C)CO)C[C@@H](C)[C@@H](CN(C)C(=O)CC1CC1)O2 | / | -3.3 | / | -3.6 | 3.0 | 4.7
O=C(c1cccnc1)N1CC(=O)N2[C@H](CO)[C@@H](c3ccc(/C=C/c4ccccc4)cc3)[C@H]2C1 | / | 13.2 | / | 27.2* | 5.1 | -30.4
CC(/C=N/NC(=O)c1nn(C)c(C)c1Br)=C\c1ccccc1 | -8.2 | 25.0* | 3.6 | 3.5 | 2.3 | -13.3
O=C(C[C@H]1C=C[C@H](NS(=O)(=O)c2ccc(F)cc2)[C@H](CO)O1)NC1CCCCC1 | / | 9.3 | 0.5 | -3.5 | 11.6 | -5.9
C[C@H]1CN([C@@H](C)CO)C(=O)Cc2cc(NS(=O)(=O)c3ccc(F)cc3)ccc2O[C@@H]1CN(C)S(C)(=O)=O | / | 46.1* | -2.0 | 5.1 | 6.2 | -6.5
Cc1cccc(NC(=O)CN2C(=O)S/C(=C\C(=O)Nc3ccc(Cl)cc3)C2=O)c1 | 4.0 | / | 10.3 | / | 199.3* | /
O=C(CC1CC1)Nc1ccc2c(c1)[C@H]1C[C@@H](CC(=O)N3CCc4ccccc4C3)O[C@@H](CO)[C@H]1O2 | / | 4.6 | 5.0 | 1.7 | -6.4 | -2.6
COc1ccc(C2=Nn3c(nnc3-c3ccccc3Cl)SC2)cc1OCC1CC1 | -5.1 | 32.4* | -3.2 | 6.6 | 39.4 | -8.8
C[C@@H]1CN([C@@H](C)CO)C(=O)c2cccc(NC(=O)c3ccc(-c4nccs4)cc3)c2O[C@H]1CN(C)C | / | 73.0* | -10.8 | 0.3 | 27.5 | -2.3
Cc1ccccc1NC(=O)COc1coc(CN2CCCc3ccccc32)cc1=O | -11.6 | -2.8 | -0.6 | 3.1 | 5.4 | -16.6
O=C1CCCC(c2ccccc2)N1 (stereo not drawn) | 3.8 | 60.2* | / | 0.7 | / | -7.1
COc1cccc(S(=O)(=O)N(C)C[C@@H]2OCc3cnnn3CCCC(=O)N([C@@H](C)CO)C[C@@H]2C)c1 | / | 20.1*! | 5.0 | -1.4 | 6.7 | -0.5
Cc1ccc(C(C)C)c(OCCNC(=O)c2ccccc2O)c1 | -13.1 | 44.6* | -1.4 | 0.7 | -27.7 | 11.6
CN1C(=O)c2cc(NC(=O)Cc3ccccc3)ccc2OC[C@H]2O[C@H](CC(=O)O)CC[C@@H]21 | / | 4.6 | -1.4 | -1.7 | 1.4 | 6.0
COc1ccc(NC(=O)N(C)C[C@@H]2Oc3c(NC(=O)c4cnccn4)cccc3C(=O)N([C@@H](C)CO)C[C@H]2C)cc1 | / | -0.9 | 12.4 | -5.0 | 20.2 | -6.4
Cc1ccccc1S(=O)(=O)N1[C@@H](c2ccc(Br)cc2)C(C(=O)O)=CC[C@H]1c1ccc(Cl)cc1 | -22.9 | 4.0 | 7.2 | -0.3 | -32.9 | -9.5
CC1CCCN(CCOc2cccc(Oc3ccccc3)c2)C1 (stereo not drawn) | 3.3 | 53.4* | 9.1 | 6.8 | -1.5 | 5.5
Cc1nn(CC(=O)Nc2ccc3c(c2)nc2n3CCN(C3CCCCC3)C2)c(=O)c2ccccc12 | 26.6* | -1.5 | -6.7 | -0.3 | -9.8 | -23.4
Cc1noc(C)c1NC(=O)Nc1ccc2c(c1)C(=O)N([C@H](C)CO)C[C@@H](C)[C@@H](CN(C)S(=O)(=O)c1ccccc1)OCCCC[C@H](C)O2 | / | -2.7 | -2.0 | -1.7 | 3.3 | 17.5
CC=Cc1ccc2n(c1=O)C[C@H]1[C@H](CO)[C@@H](C(=O)Nc3nccs3)N(C(=O)CC)[C@@H]21 (mixture of isomers) | / | 57.8* | -1.1 | -2.1 | -4.6 | 0.3
CN(C)c1ccc(CCc2ccc(N)cc2)cc1 | -1.0 | 26.3* | -2.8 | 1.7 | -6.3 | -14.1
CCNC(=O)C[C@H]1CC[C@H]2[C@@H](COC[C@@H](O)CN2C(=O)C2CCCC2)O1 | / | 107.3* | -0.2 | -2.2 | 1.2 | -0.4
SMILES | dFosB activator | DENV2 CPE rescue | RAD54 inh | MLL AF4-AF9 inh | INS-1E GSIS act | RAD52 inh
COc1ccccc1CN1[C@H](CO)[C@@H](c2ccccc2)C12CN(C(=O)c1ccccn1)C2 | / | 88.6* | / | -0.9 | -4.5 | -27.4
COc1ccc(S(=O)(=O)Nc2cc3c4c(c2)CCN4C(=O)CC3)cc1 | -1.4 | 59.9* | 0.2 | -0.1 | -0.6 | -1.4
CC(C)CNC(=O)C1Nc2ccccc2C2C=CCC12 (stereo not drawn) | -8.9 | 63.2* | -1.3 | 6.4 | / | -47.2
COC(=O)C[C@@H]1CC[C@H]2[C@@H](COc3ccc(NC(=O)c4ccccc4OC)cc3C(=O)N2C)O1 | / | 2.4 | -9.1 | / | -6.6 | /
COc1ccc(-c2nnc3sc(-c4ccco4)nn23)cc1OC | -21.2 | / | 12.5 | / | 58.5* | /
CCCNC(=O)N(C)C[C@H]1Oc2cc(-c3ccncc3)ccc2S(=O)(=O)N([C@@H](C)CO)C[C@@H]1C | / | 5.3 | 2.9 | -3.2 | 18.7 | -2.4
C[C@H]1CN([C@@H](C)CO)C(=O)c2cc(-c3cccnc3)cnc2O[C@H]1CN(C)C(=O)C1CCC1 | / | 23.7* | -4.8 | -4.6 | 5.3 | 8.8
O=C(Nc1ccccc1F)N1CCCCN2[C@H](CO)[C@@H](c3ccc(C4=CCCC4)cc3)[C@@H]2C1 | / | / | -15.2 | / | -18.2 | /
CC1(C)CCCC(C)(C)N1CC(O)COCCOc1ccc(Br)cc1 (stereo not drawn) | -1.8 | / | / | / | 51.2* | /
CCCc1c(C(=O)N/N=C(\C)c2ccccc2O)nnn1-c1nonc1N | / | ? | 2.5 | -1.3 | -7.1 | -19.2
COc1ccc(S(=O)(=O)N(C)C[C@@H]2OCc3cnnn3CCCC(=O)N([C@H](C)CO)C[C@H]2C)cc1 | / | 5.2 | -11.8 | 0.8 | -1.1 | -15.8
NC(=O)C1CCN(CC(O)COc2ccc(-c3ccccc3)cc2)CC1 (stereo not drawn) | -9.4 | 49.7* | 4.2 | 1.7 | 15.4 | -23.6
O=C(C[C@@H]1C[C@H]2c3cc(NC(=O)c4cccnc4)ccc3O[C@H]2[C@H](CO)O1)NC1CCCCC1 | / | -0.2 | -1.6 | -2.9 | -5.3 | -0.8
Cc1nc(N2CCOCC2)nc(N2CCCC2)c1[N+](=O)[O-] | 0.1 | / | 5.5 | / | 53.1* | /
COc1ccc(C(=O)Nc2ccc3c(c2)C(=O)c2ccccc2C3=O)cc1OC | -1.5 | / | / | / | 61.8* | /
O=C(C1CCOCC1)N1CC(=O)N2[C@H](C1)[C@H](c1ccc(-c3ccccc3F)cc1)[C@@H]2CO | / | 20.5* | / | 0.4 | -7.7 | -4.6
COc1ccc(CNC(=O)C[C@@H]2C[C@@H]3c4cc(NC(=O)NC5CCCC5)ccc4O[C@@H]3[C@H](CO)O2)cc1 | / | -4.9 | 0.9 | -1.3 | -7.2 | -7.1
O=C(N[C@@H]1CC[C@H](CCNS(=O)(=O)c2ccc(F)cc2)O[C@H]1CO)C1CCCC1 | / | -0.1 | -1.5 | -1.3 | 4.0 | -14.5
CN(C)C(=O)C[C@H]1CC[C@H]2[C@@H](COc3ccc(NC(=O)c4cnccn4)cc3C(=O)N2C)O1 | / | 59.7* | -9.4 | 0.7 | -0.9 | -0.7
